Among all 410,000 compounds or so, about 18,000 (4.4%) were called active. Another 7% or so got no clear call; they are omitted. Many of the other results were omitted from the sample, so actives are more common in it than they were. Values without a mark were called inactive. Rule as the data show it: active = activity change below about -60%; inconclusive = no clear call, values can overlap the other calls; inactive = above about -39%.
% is scaled to controls: 0 for no effect and ±100 for the full control effect.

The assay in a line: qHTS Assay for inhibitors of the human cytomegalovirus (HCMV). To be noted: HFF cells, HCMV-luciferase reporter, 72 h; at 57.5 µM; hits give low values. An excerpt:
NCGC Assay Overview: Infection with human cytomegalovirus (HCMV) continues to pose significant threats for pregnant women and immunocompromised hosts. HCMV causes serious morbidity and mortality in transplant recipients, and congenital HCMV is the leading infectious cause of mental retardation and deafness in children. In the 1990s, the annual costs associated with the disease burden of congenital CMV were estimated at around $2 billion. A HCMV vaccine is not available yet and HCMV therapies result in intolerable side effects and emergence of drug resistant viruses. […] Towards this goal we have developed and characterized a luciferase HCMV reporter that was initially used in 96 well plates and then optimized to 1536-well plates for utilization in screening of the MLSMR collection, the NGCG diversity collection and the NCGC Pharmaceutical Collection of approved and investigational drugs.
NCGC Assay Protocol Summary:
This is a cell-based assay for HCMV inhibition in HFFs cells. The screening used 2 compound doses and the HCMV-luciferase at MOI of 1 PFU/cell. Cells were treated and infected with HCMV. At 72 h post infection cell lysates were collected and luciferase activity was determined using the Glomax-Multi + Detection System (Promega, Madison, WI). Data were normalized to the controls for basal activity (buffer only) and known HCMV inhibitors Salinmoycin.
1536-well assay protocol for the assay:
(1) Add 3 ul CMV/HFF cell culture. 1000 cells/well in DMEM nirmal media.
(2) Incubate 16 hr at 37C.
(3) Add 23 nl control compound, 10uM of Salinomycin.
(4) Add 23 nl compounds in DMSO solution.
(5) Add 3 ul CMV suspension. Final 1 puf/ul, Virus stock 2000pfu/ul
(6) Incubate 72 hrs at 37C.
(7) Add 4 ul OneGlo Luc Reagent.
(8) Incubate 5 min at room temperature.
(qHTS replaces the single test concentration by a dilution series.)
On to `Cc1cc(C)nc(-n2nc(C)cc2NC(=O)c2ccc(F)cc2F)n1`, for which the activity change, negative = inhibition is -89.4% (active).
The value for `CN1OC[C@@H]2CN(C(=O)C(C)(C)C)[C@H](c3ccc(-n4ccnc4)cc3)C[C@@H]21` was 22.3%; that for `CC(C)c1ccc(NC(=O)c2ccc(Cn3nc(N4CCN(c5ccccc5)CC4)ccc3=O)o2)cc1` was -19.5%; that for `CC1(C)N=C(SCc2ccccc2Cl)c2ccccc2N1` was 5.15%.
The value for `Cc1ccc(N(CC(=O)NCC2CCCO2)C(=O)CNS(=O)(=O)c2ccc(Cl)cc2)cc1` (stereo not drawn) was 43.5%; that for `O=C1OC(C(=O)Nc2cccc(Br)c2)Cc2ccccc21` (stereo not drawn) was 7.91%; that for `CCNC(=O)COC(=O)CCNC(=O)c1cccc(C)c1` was -28.9%.
The value for `CC(=O)N1CCc2cc(Br)cc(S(=O)(=O)CCC(=O)NCCc3ccc(Cl)cc3)c21` was -23.8%; that for `COc1ccc(NC(=O)Nc2ccc3nsnc3c2)cc1` was -62.9% (active).
In the case of `Cc1ccc(-c2ccc(CCC(=O)O)n2-c2ccc(C(N)=O)cc2)cc1`, the activity change, negative = inhibition is 15%.
In the case of `Cc1ccc(-n2c(=O)c3cccnc3n2CC(=O)NCc2ccc(F)cc2)cc1C`, the activity change, negative = inhibition was -0.36%.
The value for `Cc1ccc(C)c(C(O)c2ncc(-c3cccc4ccccc34)[nH]2)c1` (stereo not drawn) was 4.52%; that for `COc1ccnc(Oc2ccccc2)n1` was 5%.
As to `Cc1ccc(S(=O)(=O)NCC(=O)OCC(=O)N2CCc3ccccc32)cc1`, the activity change, negative = inhibition was -5.73%.
The value for `CCc1nc(-c2cc(S(=O)(=O)N3CCN(c4ccc(OC)cc4)CC3)ccc2OC)no1` was 48.2%; that for `Cc1cccc2nc(-c3ccc(Cl)s3)c(Nc3ccc4c(c3)OCCO4)n12` was 19.5%.
The value for `Clc1ccc2c(c1)C1=C(C(c3ccncc3)O2)C(c2ccc(Br)cc2)n2ncnc2N1` (stereo not drawn) was -78.3% (active); that for `Cn1c(-c2ccccc2)c[n+]2c1CCCCC2` was -28.9%; that for `CCOc1ccc(N(CC)S(=O)(=O)N2CCCC(C(=O)NCc3ccc(Cl)cc3)C2)cc1` (stereo not drawn) was -15.9%.
On to `O=C(NCc1cccc(C(F)(F)F)c1)c1cccc(S(=O)(=O)N2CCN(Cc3ccccc3)CC2)c1`, for which the activity change, negative = inhibition is 0.707%.
The value for `Cc1ccc(NC(=O)CN2CCCCC2)c2c1CC(C)(C)O2` was -63% (active).
The value for `O=C(c1cccc(-n2cccc2)c1)N1CCN(S(=O)(=O)c2ccc(F)cc2)CC1` was -6.27%.
Regarding `CC(C)C(C)(C#N)NC(=O)CSc1nncn1-c1ccccc1` (stereo not drawn), the activity change, negative = inhibition was -23%.
The value for `Cc1cccc(NC(=O)Cn2cc(S(=O)(=O)Cc3ccccc3Cl)c3ccccc32)c1` was 0%; that for `Cc1ccc(Cn2nnc3c(=O)[nH]c(C4CCN(S(=O)(=O)/C=C/c5ccccc5)CC4)nc32)cc1` was 48.5%; that for `Cc1nc2ccc(S(=O)(=O)N(CC(=O)Nc3ccc(F)cc3)Cc3ccccc3)cc2s1` was -20.3%.
On to `Cc1ccc(S(=O)(=O)n2nc(C)c(S(=O)(=O)N3CCCCCC3)c2C)cc1`, for which the activity change, negative = inhibition is 1.89%.
The value for `Cc1ccc(S(=O)(=O)c2nc(-c3cccs3)oc2N2CCCCC2)cc1` was -15.8%; that for `COc1cc(-c2noc(C3CCCN(S(=O)(=O)c4cccc(Cl)c4)C3)n2)cc(OC)c1OC` (stereo not drawn) was 41.5%; that for `CCc1cc2c(NC3CCCC3)ncnc2s1` was -76.1% (active).
The value for `CCc1ccc(NC(=O)c2cc3c(=O)n(Cc4cccnc4)ccc3nc2C)cc1` was -20.1%.
Take `CCOC(=O)NN1C(=O)c2ccccc2NC1c1cccc(O)c1` (stereo not drawn): the activity change, negative = inhibition was -96.9% (active).
The value for `COc1cc(Cn2c3ccc(NC(=O)CC(C)c4ccccc4)cc3c(=O)n2C)ccc1F` (stereo not drawn) was -10.4%; that for `O=C(Nc1ccc(O)c(-c2nc3ccccc3o2)c1)c1ccc(-c2cccc(Cl)c2)o1` was 11.5%.
With `Cc1nc2c(-c3ccccc3)c(C)nn2c(C)c1CCC(=O)NCCc1ccccc1`, the activity change, negative = inhibition was 11.4%.
The value for `CCCC12CN3CC(CCC)(CN(C1)C3c1c[nH]c3ccc(OC)cc13)C2=O` (stereo not drawn) was 14%; that for `CC(=O)Nc1ccc(S(=O)(=O)N2CCN(c3ccccc3)CC2)cc1` was -20.6%.
The value for `CSc1ncnc2c1ncn2CC(=O)C1CCC2C3CCC4=CC(=O)CCC4(C)C3CCC12C` (stereo not drawn) was -83% (active); that for `CCOC(=O)CNC(=O)/C=C/c1c(Cl)cccc1Cl` was -12.3%; that for `Cc1nn(-c2nc(-c3ccccc3)cc(C(F)(F)F)n2)c(C)c1Cl` was -14.9%.
The value for `C=CCNc1ncnc2ccc(Br)cc12` was -60.6% (active); that for `Cc1ccc(Cn2c(CCCNC(=O)C3CCCCC3)nc3ccccc32)cc1` was -11.7%; that for `Cc1ccc(Cn2c(C)c3cnn(CC(=O)NCc4ccccc4)c(=O)c3c2C)cc1` was -4.95%.
In the case of `CCc1ccc2c(c1)NC(=O)C2(C)Cc1ccc(OC(F)(F)F)cc1` (stereo not drawn), the activity change, negative = inhibition is -75.3% (active).
The value for `Cc1ccccc1CNC(=O)c1cccc(NC(=O)c2nsc3ccccc23)c1` was 66.7%; that for `CNC(=O)CN1C(=O)c2cccnc2Sc2ccccc21` was 16.8%.
The value for `COc1ccc(-c2nc3c4ccccc4n(CC(=O)Nc4ccc(C(C)=O)cc4)c(=O)n3n2)cc1` was 29.2%; that for `O=C(COc1ccc(S(=O)(=O)N2CCCC2)cc1[N+](=O)[O-])N1CCCCC1` was -8.38%.
The value for `CCOC(=O)CNC(=O)CN1C(=O)CCSc2ccccc21` was 55.2%; that for `CCOc1cc2[nH]c(=O)n(Cc3ccc(C(=O)NCCCN4CCCC4=O)cc3)c(=O)c2cc1OCC` was -26.6%.
For the compound `CC(NCCc1ccc(S(N)(=O)=O)cc1)C(=O)NCc1ccccc1` (stereo not drawn), the activity change, negative = inhibition is -27.8%.
The value for `CN=c1scc(-c2cc(OC)ccc2OC)n1/N=C/c1c(C)[nH]c2ccccc12` was -85.5% (active).
The value for `Cc1ccc2cccc(NC(=O)C(C)Oc3ccc(C)c(C)c3)c2n1` (stereo not drawn) was -3.68%; that for `CC(C)[C@@H](C(=O)OCC(=O)c1ccc2c(c1)NC(=O)CO2)N1C(=O)c2ccccc2C1=O` was 43.1%; that for `CN(C)S(=O)(=O)c1ccc(C(=O)NCC(C)(C)N2CCOCC2)cc1` was -39.4%.
With `CCC1CCCCN1CCCNC(=O)c1cc2c(Cl)nc3ccccc3c2s1` (stereo not drawn), the activity change, negative = inhibition is -99.5% (active).
The value for `CC(=O)c1ccc(NC(=O)c2nc3nc(C)cc(C(F)F)n3n2)cc1` was 19.3%; that for `COc1ccc(S(=O)(=O)n2nc(C)c(S(=O)(=O)N3CCCCCC3)c2C)cc1` was -17.6%.

The values above are taken from PubChem BioAssay AID1259415 (National Center for Advancing Translational Sciences (NCATS), 2018).
